Source: PubChem BioAssay (several laboratories)
CCHF vOTU inh: blocks the CCHF virus ovarian tumor domain protease. CCHFV vOTU protease, Pep-AMC fluorescence. inhibition, % at 11.5 µM. actives 0.55% (n = 370,000)
GDH-TPI counter: inhibits GDH-TPI coupling enzymes, artifact for Mtb FBA screen; GDH-TPI coupled enzyme counterscreen, NADH absorbance; inhibition, % at 4.8 µM; actives 1.2% (n = 360,000); AID 588335
FBA Mtb inh: inhibits M. tuberculosis FBA enzyme. P9WQA3. purified M. tuberculosis FBA, fluorescence read-out. inhibition, % at 1 µM. actives 2.3% (n = 360,000). AID 588726; in the data active = inhibition above about 27%
3CLpro inhibitor: SARS-CoV 3CLpro protease inhibition; P0C6X7; recombinant SARS-CoV 3CLpro, quenched FRET peptide cleavage; inhibition, % at 6 µM; actives 0.14% (n = 290,000); AID 1706; in the data active = inhibition above about 12%
VHR inh abs: inhibitors of human VHR1 phosphatase (DUSP3); P51452; recombinant VHR phosphatase, pNPP absorbance; inhibition, % at 13.3 µM; actives 0.52% (n = 290,000); AID 1654; in the data active = inhibition above about 50%
RecA splice inh: inhibitors of M. tuberculosis RecA intein splicing; inhibition, % (concentration not given with the values); cell-free RecA intein splicing, fluorescence; actives 0.75% (n = 290,000); AID 2221; P9WHJ3; in the data active = inhibition above about 30%
A number is an active result; - = inactive; . = not tested or not shown; + = active, no number. Only some compounds are listed: those with a hit (about 4.7% of all), similar ones and a draw of the others. Rule as the data show it, unless noted: active = inhibition above about 30%; inactive = the rest.

SMILES | CCHF vOTU inh | GDH-TPI counter | FBA Mtb inh | 3CLpro inhibitor | VHR inh abs | RecA splice inh
NC(=O)c1ccc(/C=N/O)[n+](Cc2ccccc2)c1 | - | 35 | - | - | - | -
CSc1ncc(Cl)c(C(=O)NCc2cccnc2)n1 | - | - | - | - | 52 | -
CC1(C)Oc2cc3oc(-c4cc(O)cc(O)c4)cc3cc2CC1O (stereo unspecified) | - | - | 89 | . | . | -
CCOC(=O)C1Nc2ccccc2C2C(O)C(O)CC12 (stereo unspecified) | 61 | - | - | . | . | -
CC1CCc2sc(-c3n[nH]c(=S)o3)cc2C1 (stereo unspecified) | - | - | + | - | - | -
CCCCc1cc(=O)oc2c(CN3CCN(C)CC3)c(O)ccc12 | - | - | + | - | - | -
COc1ccc(/C=C/C(=O)Nc2nc(N)n(-c3ccccc3)n2)cc1 | - | 33 | - | - | - | -
CCC(C)NC(=O)Cc1c(C)c2cc3c(cc2oc1=O)OC(C)(C)CC3 (stereo unspecified) | - | - | 189 | - | - | -
O=[N+]([O-])c1ccc(N2CCSCC2)cc1 | - | 71 | - | - | - | -
COc1cc(/C=C2\SC(N)=NC2=O)ccc1O | - | 39 | - | - | - | -
CN(C(=O)c1cnccn1)c1nnc(-c2cnccn2)s1 | - | 31 | - | - | - | -
CC(C)OCCCNC(=O)c1c(N)n(/N=C/c2ccccn2)c2nc3ccccc3nc12 | - | - | - | - | - | -
COC(=O)c1ccc(/C=N/NC(=S)NC(C)C)cc1 | - | 48 | - | - | - | -
COc1cccc(OC)c1C(=O)OCC(=O)N(c1ccccc1)C1CCCCC1 | - | - | - | . | . | .
O=C(N/N=C/c1ccsc1)c1cc(-c2cccs2)nc2ccccc12 | - | - | - | - | - | -
O=C(NNc1c2ccccc2nc2ccccc12)c1ccc(Cl)cc1 | - | - | - | - | - | -
CN(Cc1ccc(Cl)c(Cl)c1)C(=O)C1=CC=CN2CCS(=O)(=O)N=C12 | - | - | - | . | . | .
COc1ccc(O)c(/C=N/NC(=O)c2cccc(N3CCCC3=O)c2)c1 | - | - | - | - | - | -
Cc1ccc(C2(C)NC(=O)N(CC(=O)N3CCN(C(=O)c4cccs4)CC3)C2=O)cc1 (stereo unspecified) | - | - | - | . | . | .
C[C@@H]1COC(=O)[C@@H](CC(=O)OC(C)(C)C)C/C=C\C[C@H](CC(=O)N(CCO)Cc2ccccc2)C(=O)N1 | - | - | - | . | . | .
Cc1nn(-c2ccccc2)c(N)c1N=Nc1cccnc1 | - | - | - | - | - | -
O=[N+]([O-])c1ccn(-c2nc(-c3ccccc3)cc(C(F)(F)F)n2)n1 | - | - | - | - | - | -
N#Cc1c(N)n(-c2ccc(O)cc2)c2nc3ccccc3nc12 | - | - | - | - | - | -
O=C(O)c1ccc(N(c2ccccc2)c2ccccc2)cc1 | - | - | + | - | - | .
COc1ccc(CCNC(=S)NC(=O)c2cccc([N+](=O)[O-])c2)cc1OC | - | - | - | - | - | -
SMILES | CCHF vOTU inh | GDH-TPI counter | FBA Mtb inh | 3CLpro inhibitor | VHR inh abs | RecA splice inh
CCn1cc(/C=C(\NC(=O)c2ccc(OC)c(OC)c2)C(=O)NCCCN2CCOCC2)c2ccccc21 | - | 41 | - | - | - | -
O=C(c1ccncc1)c1ccc(NS(=O)(=O)c2ccc(Br)s2)cc1 | - | 38.5 | - | - | - | -
Oc1ccc(C=NNc2ccccn2)c(O)c1 | - | 41 | - | . | . | .
CC1CC(C)CN(C(=O)C2CCN(c3cncnc3)CC2)C1 (stereo unspecified) | - | . | . | . | . | .
O=C(c1c[nH]c(C(=O)C(Cl)(Cl)Cl)c1)c1ccccc1F | - | - | - | - | - | 59.9
Cc1ccnc2nc(C(=O)Nc3nc4ccccc4s3)nn12 | - | 41 | - | - | - | -
N#Cc1c(NC(=O)CSc2nc(N)cc(=O)[nH]2)sc2c1CCCC2 | - | - | - | - | - | -
COCCCNc1oc(-c2ccccc2F)nc1C#N | - | - | + | - | - | -
COc1ccc(Cn2ccc3ccc(-c4ccc5ccn(Cc6ccc(C#N)cc6)c5c4)cc32)cc1 | - | . | . | . | . | .
COc1ccc(C(=O)OC(C)CN2CCOCC2)cc1 (stereo unspecified) | - | - | - | - | - | -
C[C@@H]1C(c2cccc(Cl)c2)=NN(c2ccc(Br)cc2)[C@H]1C(=O)N1CCOC1=O | . | - | 56 | . | . | .
COc1ccc(C)cc1S(=O)(=O)N1CCN(C(=O)c2ncoc2-c2ccc(C)cc2)CC1 | - | - | - | - | - | -
CCOC(=O)c1ccc(S(=O)(=O)Nc2cc(S(=O)(=O)Nc3ccc(OC)cc3)ccc2O)cc1 | - | - | - | . | . | .
CCn1c2ccccc2c2cc(C=Nn3c(-c4ccccc4C)n[nH]c3=S)ccc21 | - | . | . | . | . | .
Cc1ccc(Cl)cc1N1CCN(C(=O)c2ccc3c(c2)CCN3S(C)(=O)=O)CC1 | - | - | - | - | 57 | -
CC(C)C[C@H](N)c1nnc(SCC(=O)Nc2ccc(Br)cc2)o1 | - | - | - | - | - | -
CN(C)/C=C/c1onc(-c2ccccc2Cl)c1C#N | - | 43 | - | - | - | -
CCOc1ccccc1NC(=O)C(OC(=O)c1ccc(NC(=O)CC#N)cc1)c1ccccc1 (stereo unspecified) | - | - | - | . | . | -
Cc1c(C(=O)NCc2nnc(-c3ccccc3)o2)oc2c(F)cccc12 | - | - | - | - | - | -
CN(C)S(=O)(=O)c1cccc(NC(=O)COC(=O)/C=C/c2ccc(Br)o2)c1 | - | 39.0 | - | - | - | -
CC(C)C[C@H](N)c1nnc(S(=O)(=O)Cc2ccc(F)cc2)o1 | . | - | - | - | - | 33.6
COc1ccc(N2CCN(C3CCCN(S(=O)(=O)c4ccccc4)C3)CC2)cc1 (stereo unspecified) | - | - | - | - | - | -
CCOc1ccc(CCNC(=O)c2cc([N+](=O)[O-])ccc2N2CCOCC2)cc1OCC | - | - | - | - | 50 | -
CCN(CC)CCOC(=O)c1ccc(NC(=O)C2(c3ccccc3)CCCC2)cc1 | - | - | - | - | 54 | -
CCN(CC)CCOc1ccc(-c2c(C)c3c(ccc4ccccc43)oc2=O)cc1 | - | - | - | . | . | .
Cc1nn(-c2ccccc2)c2c1C(O)CC(C)(C)C2 (stereo unspecified) | - | - | - | - | - | -
COc1cc2cc(C(=O)N3CC(COS(C)(=O)=O)c4ccc(O)cc43)[nH]c2c(OC)c1OC (stereo unspecified) | . | 39 | - | . | . | .
COc1ccccc1NC=C1C(=O)OC2(CCCCC2)OC1=O | - | 33.0 | - | - | - | -
CCN1C(=O)N/C(=C/c2cc(C)n(Cc3ccccc3)c2C)C1=O | - | 32 | - | - | - | -
COc1ccc(C(=O)/C=C/c2ccc(O)cc2)c2c1CC(O)C(C)(C)O2 (stereo unspecified) | - | 33.3 | - | . | . | .
